Measurements as given in PubChem BioAssay (Tox21).
Inconclusive results are not listed. Calls of active or inactive are those of the source. Unless noted, the call rests on the fitted dose curve; in most records, active means well fitted curve in the direction sought with a large enough effect in the repeat runs; inconclusive means weak or mixed curves; inactive means no such curve, though single readings can be large; an effect the other way counts as inactive or inconclusive.

Columns and labels:
[1] = qHTS assay to identify small molecule antagonists of the thyroid receptor (TR) signaling pathway - cell viability counter screen (AID 743064); further: nearly all actives have a fitted effect of over 50% in size; further: potency means the concentration at half of the fitted maximal effect
Outline: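 GH3.TRE-Luc cells, 4 h pre-plating; cpd + T3 1 nM final; 37 °C 23.5 h; CellTiter-Fluor 30 min; fluorescence read.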

[2] = system: thyroid hormone receptor (rat, GH3 cells); assay: qHTS assay to identify small molecule agonists of the thyroid receptor (TR) signaling pathway (AID 743066; calls by dose curve)
[3] = target: Estrogen receptor (Homo sapiens) (UniProt P03372); assay: qHTS assay to identify small molecule antagonists of the estrogen receptor alpha (ER-alpha) signaling pathway (AID 743069; active means well fitted curve in the direction sought with a large enough effect in the signal ratio in the repeat runs, not every such curve was filed as active; the % refers to the signal ratio)
Estrogen receptor (Homo sapiens), sequence (P03372 whole entry, looked up): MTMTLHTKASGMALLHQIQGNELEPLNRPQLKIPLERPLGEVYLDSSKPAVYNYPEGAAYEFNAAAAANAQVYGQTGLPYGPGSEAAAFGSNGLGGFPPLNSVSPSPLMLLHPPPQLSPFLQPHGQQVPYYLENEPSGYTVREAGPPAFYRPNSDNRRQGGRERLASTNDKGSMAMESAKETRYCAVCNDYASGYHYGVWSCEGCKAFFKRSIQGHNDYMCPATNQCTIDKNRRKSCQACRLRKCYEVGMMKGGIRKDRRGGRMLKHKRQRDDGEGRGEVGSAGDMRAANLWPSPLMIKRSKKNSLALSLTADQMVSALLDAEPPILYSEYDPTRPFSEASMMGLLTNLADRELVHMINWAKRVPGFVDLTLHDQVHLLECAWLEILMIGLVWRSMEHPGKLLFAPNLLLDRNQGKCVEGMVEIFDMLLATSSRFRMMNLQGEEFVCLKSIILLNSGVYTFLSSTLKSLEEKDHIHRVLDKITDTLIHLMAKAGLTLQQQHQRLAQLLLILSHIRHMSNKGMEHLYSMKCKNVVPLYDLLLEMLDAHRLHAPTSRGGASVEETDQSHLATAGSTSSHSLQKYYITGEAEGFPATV
Outline: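 Beta-lactamase FRET fluorescence is read after 2 hr at room temperature with LiveBLAzer B/G substrate. Before that, ER-alpha-bla HEK293 cells sit 4 hr after plating, then receive compound plus 17beta-estradiol and incubate 18 hr at 37C.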

[4] = qHTS assay to identify small molecule antagonists of the estrogen receptor alpha (ER-alpha) signaling pathway - cell viability counter screen (AID 743074; calls by dose curve;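 further: HEK293 cells carrying ER-alpha-UAS-bla reporter stimulated with 17beta-estradiol; nearly all actives have a fitted effect of over 45% in size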)
[5] = target: Estrogen receptor (Homo sapiens) (UniProt P03372); assay: qHTS assay to identify small molecule agonists of the estrogen receptor alpha (ER-alpha) signaling pathway (AID 743075; calls by dose curve;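 further: HEK293 GripTite cells with ER-alpha and UAS-driven beta-lactamase reporter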)
[6] = target: Estrogen receptor (Homo sapiens) (UniProt P03372); assay: qHTS assay to identify small molecule agonists of the estrogen receptor alpha (ER-alpha) signaling pathway using the BG1 cell line (AID 743079); settings: BG1Luc4E2 cells, ERE-luciferase agonist, 22 h; further: nearly all actives have a fitted effect of over 20% in size; further: potency means the concentration at half of the fitted maximal effect
[7] = qHTS assay to identify small molecule antagonists of the estrogen receptor alpha (ER-alpha) signaling pathway using the BG1 cell line (AID 743080; calls by dose curve;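 further: BG1 cells stimulated with 17beta-estradiol alongside compound; nearly all actives have a fitted effect of over 25% in size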)
Outline: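 Endogenous full-length ER-alpha in BG1-Luc-4E2 cells drives a stably integrated 4×ERE luciferase gene; compounds were tested against 17beta-estradiol over 21.5 h, with luminescence and multiplexed viability fluorescence recorded.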

[8] = qHTS assay to identify small molecule antagonists of the estrogen receptor alpha (ER-alpha) signaling pathway using the BG1 cell line - cell viability counter screen (AID 743081);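 further: compound given together with 17beta-estradiol as the ER stimulus; nearly all actives have a fitted effect of over 45% in size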
Aromatase (Homo sapiens) = Aromatase (Homo sapiens) (UniProt P11511); assay: qHTS assay to identify aromatase inhibitors (AID 743083); further: nearly all actives have a fitted effect of over 55% in size
Aromatase (Homo sapiens), sequence (P11511 whole entry, looked up): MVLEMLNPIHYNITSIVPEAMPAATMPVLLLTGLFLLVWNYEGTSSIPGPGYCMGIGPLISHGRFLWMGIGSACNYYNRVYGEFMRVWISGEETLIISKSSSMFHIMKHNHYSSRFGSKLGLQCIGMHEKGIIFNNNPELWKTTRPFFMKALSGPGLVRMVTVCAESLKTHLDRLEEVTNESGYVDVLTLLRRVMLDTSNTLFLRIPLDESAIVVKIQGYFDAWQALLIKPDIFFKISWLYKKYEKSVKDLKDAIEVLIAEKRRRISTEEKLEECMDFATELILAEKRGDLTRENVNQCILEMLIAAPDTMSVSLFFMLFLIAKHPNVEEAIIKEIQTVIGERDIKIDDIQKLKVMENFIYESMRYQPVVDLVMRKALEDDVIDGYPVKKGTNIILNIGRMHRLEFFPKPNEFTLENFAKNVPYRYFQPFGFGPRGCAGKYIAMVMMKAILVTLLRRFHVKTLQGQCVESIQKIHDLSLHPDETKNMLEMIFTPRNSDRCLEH

[9] = qHTS assay to identify aromatase inhibitors - cell viability counter screen (AID 743084);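 further: cells stimulated with testosterone during compound exposure; nearly all actives have a fitted effect of over 55% in size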
[10] = qHTS assay to identify small molecule that activate the aryl hydrocarbon receptor (AhR) signaling pathway - cell viability counter screen (AID 743086);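 further: HepG2 liver cells carrying the AhR DRE luciferase reporter; nearly all actives have a fitted effect of over 45% in size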
Outline: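 HepG2-AhR-luc (HG2L7.5c1) cells, 4000/well, treated 24 h at 37 C with compound; viability measured as CellTiter-Fluor fluorescence after 30 min in the same wells as the luciferase read.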

[11] = target: Peroxisome proliferator-activated receptor gamma (Homo sapiens) (UniProt P37231); assay: qHTS assay to identify small molecule agonists of the peroxisome proliferator-activated receptor gamma (PPARg) signaling pathway (AID 743094; active means well fitted activation curve with a large enough effect in the signal ratio in the repeat runs, not every such curve was filed as active; the % refers to the signal ratio)
Peroxisome proliferator-activated receptor gamma (Homo sapiens), sequence (P37231 whole entry, looked up): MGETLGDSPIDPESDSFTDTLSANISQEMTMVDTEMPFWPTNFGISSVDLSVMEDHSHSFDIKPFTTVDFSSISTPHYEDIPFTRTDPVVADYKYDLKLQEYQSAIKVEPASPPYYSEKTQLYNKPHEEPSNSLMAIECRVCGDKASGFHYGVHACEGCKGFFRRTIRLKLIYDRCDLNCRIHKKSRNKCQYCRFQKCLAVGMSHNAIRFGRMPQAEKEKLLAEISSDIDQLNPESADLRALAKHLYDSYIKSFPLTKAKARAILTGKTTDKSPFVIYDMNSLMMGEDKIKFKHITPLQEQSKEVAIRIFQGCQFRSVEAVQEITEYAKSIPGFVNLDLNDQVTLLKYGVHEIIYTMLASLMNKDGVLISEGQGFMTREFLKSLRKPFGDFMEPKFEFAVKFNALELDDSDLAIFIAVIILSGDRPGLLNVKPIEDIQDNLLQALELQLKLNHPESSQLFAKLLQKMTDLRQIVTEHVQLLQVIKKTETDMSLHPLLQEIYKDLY
Outline: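 Cell-based bla reporter, HEK293H background, PPARg-driven UAS. Pre-incubation 5 h, 37C, 5% CO2. Compound 17 h, 37C. Substrate 1 h RT; fluorescence.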

[12] = target: Peroxisome proliferator-activated receptor gamma (Homo sapiens) (UniProt P37231); assay: qHTS assay to identify small molecule antagonists of the peroxisome proliferator-activated receptor gamma (PPARg) signaling pathway (AID 743191; calls by dose curve; further: nearly all actives have a fitted effect of over 30% in size)
Outline: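 GeneBLAzer PPARg UAS-bla HEK293H cells, 5 h post-plating, exposed to compounds 17 h at 37C. LiveBLAzer B/G FRET substrate added for 1 h at room temperature; beta-lactamase reporter read by fluorescence intensity.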

[13] = qHTS assay to identify small molecule antagonists of the peroxisome proliferator-activated receptor gamma (PPARg) signaling pathway - cell viability counter screen (AID 743194); settings: Potency: co-treated with 50 nM rosiglitazone; further: nearly all actives have a fitted effect of over 55% in size
Outline: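 Cytotoxicity counter screen in PPARg-bla HEK293H cells, same wells as reporter assay. Compounds plus 50 nM rosiglitazone (final) for 17 h at 37 C, then viability read by CellTiter-Glo luminescence.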

[14] = qHTS assay for small molecule agonists of the antioxidant response element (ARE) signaling pathway - cell viability counter screen (AID 743203; calls by dose curve; further: nearly all actives have a fitted effect of over 55% in size)
Outline: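 Measured in the same wells as the beta-lactamase ARE reporter, this read-out is CellTiter-Glo luminescence from HepG2 ARE-bla cells given compounds for 16 hrs.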

[15] = qHTS assay for small molecule activators of the heat shock response signaling pathway - cell viability counter screen (AID 743209); further: nearly all actives have a fitted effect of over 50% in size
Outline: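 Same-well multiplex: after 2.5 h room-temperature incubation with LiveBLAzer B/G substrate and fluorescence reading, CellTiter-Glo reagent was added to HSE-bla HeLa cells that had received compound for 5 h at 37 C; luminescence read after 30 min.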

[16] = qHTS assay for small molecule activators of the heat shock response signaling pathway (AID 743210; active means well fitted activation curve with a large enough effect in the signal ratio in the repeat runs, with a control signal flat, not every such curve was filed as active; the % refers to the signal ratio;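 further: HeLa cells with beta-lactamase reporter driven by heat shock elements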)
Outline: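 Beta-lactamase reporter read-out: FRET substrate fluorescence after 2.5 h at RT, following 5 h compound treatment at 37 C of HeLa cells carrying HSE-driven bla reporter; quantitative HTS format.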

[17] = target: Aryl hydrocarbon receptor (Homo sapiens) (UniProt P35869); assay: qHTS assay to identify small molecule that activate the aryl hydrocarbon receptor (AhR) signaling pathway (AID 743085); further: nearly all actives have a fitted effect of over 15% in size; further: potency means the concentration at half of the fitted maximal effect;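 on activation: HG2L7.5c1 human HepG2 liver cells with stably integrated DRE-driven firefly reporter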
Aryl hydrocarbon receptor (Homo sapiens), sequence (P35869 whole entry, looked up): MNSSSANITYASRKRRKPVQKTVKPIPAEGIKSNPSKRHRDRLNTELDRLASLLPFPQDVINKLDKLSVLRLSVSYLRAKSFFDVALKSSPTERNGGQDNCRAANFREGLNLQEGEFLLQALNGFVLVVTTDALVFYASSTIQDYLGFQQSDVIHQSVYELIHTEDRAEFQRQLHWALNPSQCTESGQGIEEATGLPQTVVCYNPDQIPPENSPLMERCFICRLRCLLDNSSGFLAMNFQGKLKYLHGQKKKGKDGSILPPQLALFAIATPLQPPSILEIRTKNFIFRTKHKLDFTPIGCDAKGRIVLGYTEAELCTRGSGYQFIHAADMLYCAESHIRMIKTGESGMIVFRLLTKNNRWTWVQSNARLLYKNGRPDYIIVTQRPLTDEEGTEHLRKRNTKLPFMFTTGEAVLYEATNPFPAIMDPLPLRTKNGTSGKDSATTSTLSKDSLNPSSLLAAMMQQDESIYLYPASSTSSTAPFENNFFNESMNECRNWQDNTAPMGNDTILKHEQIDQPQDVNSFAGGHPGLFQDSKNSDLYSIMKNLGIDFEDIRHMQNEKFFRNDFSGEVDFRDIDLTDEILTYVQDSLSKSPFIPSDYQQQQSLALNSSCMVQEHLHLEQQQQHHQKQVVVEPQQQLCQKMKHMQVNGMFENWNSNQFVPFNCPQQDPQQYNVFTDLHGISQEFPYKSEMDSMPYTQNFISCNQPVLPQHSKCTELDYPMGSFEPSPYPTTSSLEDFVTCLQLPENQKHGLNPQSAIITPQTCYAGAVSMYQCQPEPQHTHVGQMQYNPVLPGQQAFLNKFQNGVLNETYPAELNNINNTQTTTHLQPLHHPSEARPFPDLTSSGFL
Outline: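 Luminescence read-out: ONE-Glo reagent, 30 min at room temperature, in HG2L7.5c1 HepG2 reporter cells treated 24 h at 37C. Viability was measured beforehand by CellTiter-Fluor fluorescence after 30 min at 37C.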

[18] = qHTS assay for small molecule agonists of the antioxidant response element (ARE) signaling pathway (AID 743202; active means well fitted activation curve with a large enough effect in the signal ratio in the repeat runs, not every such curve was filed as active; the % refers to the signal ratio)
Outline: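 HepG2 ARE-bla reporter line, 2,000 cells/well; 5 h preincubation 37 C/5% CO2; compound (DMSO) 16 h 37 C; B/G FRET substrate 2 h RT; fluorescence intensity.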

[19] = qHTS assay to identify small molecule antagonists of the thyroid receptor (TR) signaling pathway (AID 743065); further: nearly all actives have a fitted effect of over 55% in size
Outline: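 GH3.TRE-Luc rat pituitary cells (two TREs driving luciferase) were dosed with compound, then stimulated with 1 nM T3 (final) for 23.5 h at 37 C. ONE-Glo luminescence was the read-out, with CellTiter-Fluor fluorescence as the cytotoxicity counter-screen.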
On the % scale 0 is the no-effect control and ±100 the full control effect.

CCOP(=S)(OCC)SCSP(=S)(OCC)OCC
inactive: Potency [1] | Potency [2] | Potency [3] | outcome [4] | Potency [5] | Potency [7] | Potency [8] | Potency (Aromatase (Homo sapiens)) | Potency [9] | outcome [10] | outcome [11] | Potency [12] | Potency [13] | Potency [14] | Potency [15] | outcome [16]
active: Potency [6] 38.6 µM

O=C1OC(=O)C2C1C1(Cl)C(Cl)=C(Cl)C2(Cl)C1(Cl)Cl (stereo unspecified)
inactive: Potency [1] | Potency [2] | Potency [3] | Potency [5] | activation ([6]; at 95 µM (top of the series)) -12.2% | Potency [7] | Potency [8] | Potency (Aromatase (Homo sapiens)) | Potency [9] | Potency [17] | outcome [10] | outcome [11] | Potency [12] | Potency [13] | Potency [14] | Potency [15] | outcome [16]

O=C1CN=C(c2ccccc2)c2cc([N+](=O)[O-])ccc2N1
inactive: Potency [1] | Potency [2] | Potency [3] | outcome [4] | Potency [5] | activation ([6]; at 70.3 µM (top of the series)) -1.51% | Potency [7] | Potency [8] | Potency (Aromatase (Homo sapiens)) | Potency [9] | Potency [17] | outcome [10] | outcome [11] | Potency [12] | Potency [18] | Potency [14] | Potency [15] | outcome [16]

O=C(O)c1cccc(Cl)c1
inactive: Potency [1] | Potency [2] | Potency [3] | outcome [4] | Potency [5] | activation ([6]; at 70.3 µM (top of the series)) 2.91% | Potency [7] | Potency [8] | Potency (Aromatase (Homo sapiens)) | Potency [9] | Potency [17] | outcome [10] | outcome [11] | Potency [12] | Potency [13] | Potency [14] | Potency [15] | outcome [16]

ClC(Br)Br
inactive: Potency [1] | Potency [2] | Potency [3] | outcome [4] | Potency [5] | activation ([6]; at 70.3 µM (top of the series)) 1.01% | Potency [7] | Potency [8] | Potency (Aromatase (Homo sapiens)) | Potency [9] | Potency [17] | outcome [10] | outcome [11] | Potency [12] | Potency [13] | Potency [18] | Potency [14] | outcome [16]

Clc1cccc(N2CCNCC2)c1
inactive: Potency [1] | Potency [2] | Potency [3] | outcome [4] | Potency [5] | activation ([6]; at 70.3 µM (top of the series)) 10.2% | Potency [7] | Potency [8] | Potency (Aromatase (Homo sapiens)) | Potency [9] | Potency [17] | outcome [10] | outcome [11] | Potency [12] | Potency [13] | Potency [18] | Potency [14] | outcome [16]

CC(CCc1ccccc1)NC(C)C(O)c1ccc(O)cc1 (stereo unspecified)
inactive: Potency [2] | Potency [3] | outcome [4] | Potency [5] | activation ([6]; at 70.3 µM (top of the series)) -7.77% | Potency [7] | Potency [8] | Potency (Aromatase (Homo sapiens)) | Potency [9] | Potency [17] | outcome [10] | outcome [11] | Potency [13] | Potency [14] | Potency [15] | outcome [16]
active: Potency [1] 16.8 µM

N#Cc1ccncc1
inactive: Potency [1] | Potency [2] | Potency [3] | outcome [4] | Potency [5] | activation ([6]; at 95 µM (top of the series)) 1.2% | Potency [7] | Potency [8] | Potency (Aromatase (Homo sapiens)) | Potency [9] | Potency [17] | outcome [10] | outcome [11] | Potency [12] | Potency [18] | Potency [14] | Potency [15]

CCCSP(=S)(OCC)Oc1ccc(Cl)cc1Cl (stereo unspecified)
active: Potency [6] 38.6 µM | Potency [17] 54.5 µM
inactive: Potency [1] | Potency [2] | Potency [3] | outcome [4] | Potency [7] | Potency [8] | Potency (Aromatase (Homo sapiens)) | Potency [9] | outcome [10] | outcome [11] | Potency [12] | Potency [13] | Potency [14] | Potency [15] | outcome [16]

C=CC1CC=CCC1 (stereo unspecified)
inactive: Potency [1] | Potency [2] | Potency [3] | outcome [4] | Potency [5] | activation ([6]; at 70.3 µM (top of the series)) 11% | Potency [7] | Potency [8] | Potency (Aromatase (Homo sapiens)) | Potency [9] | Potency [17] | outcome [10] | outcome [11] | Potency [12] | Potency [13] | Potency [14] | Potency [15] | outcome [16]

Cc1coc2c1CCC(C)C2 (stereo unspecified)
inactive: Potency [1] | Potency [2] | Potency [3] | outcome [4] | Potency [5] | Potency [7] | Potency [8] | Potency (Aromatase (Homo sapiens)) | Potency [9] | outcome [10] | Potency [13] | Potency [15]

CCC1(c2ccccc2)C(=O)N=C(O)NC1=O (stereo unspecified)
inactive: Potency [1] | Potency [19] | Potency [3] | outcome [4] | Potency [5] | activation ([6]; at 70.3 µM (top of the series)) -3.61% | Potency [7] | Potency [8] | Potency (Aromatase (Homo sapiens)) | Potency [9] | Potency [17] | outcome [10] | outcome [11] | Potency [12] | Potency [13] | Potency [18] | Potency [14] | outcome [16]

CCOP(=S)(OCC)Oc1nc(Cl)n(C(C)C)n1
inactive: Potency [1] | Potency [2] | Potency [3] | outcome [4] | Potency [5] | activation ([6]; at 70.3 µM (top of the series)) 5.59% | Potency [7] | Potency [8] | Potency (Aromatase (Homo sapiens)) | Potency [9] | outcome [10] | outcome [11] | Potency [12] | Potency [13] | Potency [18] | Potency [14] | Potency [15]
active: Potency [17] 10.9 µM

C=C(C)CN(CC)c1c([N+](=O)[O-])cc(C(F)(F)F)cc1[N+](=O)[O-]
inactive: Potency [19] | Potency [2] | Potency [3] | outcome [4] | Potency [5] | activation ([6]; at 70.3 µM (top of the series)) 11.3% | Potency [8] | Potency (Aromatase (Homo sapiens)) | Potency [9] | Potency [17] | outcome [10] | outcome [11] | Potency [12] | Potency [14] | Potency [15] | outcome [16]

O=C(NCO)NCO
inactive: Potency [19] | Potency [2] | Potency [3] | outcome [4] | Potency [5] | activation ([6]; at 95 µM (top of the series)) 2.29% | Potency [7] | Potency [8] | Potency (Aromatase (Homo sapiens)) | Potency [17] | outcome [10] | outcome [11] | Potency [12] | Potency [13] | Potency [18] | Potency [14] | Potency [15] | outcome [16]

CCOP(=O)(OCC)OP(=O)(OCC)OCC
inactive: Potency [1] | Potency [2] | outcome [4] | Potency [8] | Potency (Aromatase (Homo sapiens)) | Potency [9] | Potency [17] | outcome [10] | outcome [11] | Potency [12] | Potency [13] | Potency [14] | Potency [15] | outcome [16]
